Reference: paper PMC8384837, “Expanding the binding specificity for RNA recognition by a PUF domain”

Target: PUM1 PUF domain R4-SPS (Homo sapiens, UniProt Q14671 828-1176, N971S;H972P;Q975S)
Assay: yeast three-hybrid, YBZ-1, SC-Leu-His + 0.5 mM 3-AT, 4 days
Settings: tags: N-Gal4 AD-HA kept; label: inside an RPR1-promoter hybrid RNA with tandem MS2 sites; ssRNA
Procedure, shortened: (§1)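 A centromeric plasmid in strain YBZ-1 co-expressed Pumilio-1 PUF domain libraries, randomized at the three base-contacting residues of each repeat, with matching RNA elements; the strain carries a LexA–MS2 coat fusion and a HIS3 reporter. After four days on SC-Leu (input) or SC-Leu-His + 0.5 mM 3-AT (selection), the repeat regions were PCR-amplified and Illumina-sequenced. The interaction score is the log change in variant frequency from input to selection, using log2 and a pseudocount of 1 where absent.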

Sequence of PUM1 PUF domain R4-SPS (Q14671 828-1176 N971S/H972P/Q975S): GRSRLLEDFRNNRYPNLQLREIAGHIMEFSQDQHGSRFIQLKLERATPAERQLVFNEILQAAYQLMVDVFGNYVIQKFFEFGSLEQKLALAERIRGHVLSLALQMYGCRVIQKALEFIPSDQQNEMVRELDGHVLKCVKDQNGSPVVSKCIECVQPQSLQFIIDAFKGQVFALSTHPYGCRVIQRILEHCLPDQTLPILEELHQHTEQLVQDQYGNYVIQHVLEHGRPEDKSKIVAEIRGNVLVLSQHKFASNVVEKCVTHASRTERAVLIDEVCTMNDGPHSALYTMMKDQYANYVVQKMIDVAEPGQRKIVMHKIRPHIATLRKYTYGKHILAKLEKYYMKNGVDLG

Row | Sequence | binding signal
1 | GGCUAGAACUAGUGGAUCCCCCGGCGCCCGGCGGCUCGAGCCCGGGUAAGUGUAUAUAGUCUGCAUGCCGCCGGGCGCCAUGCCUGCAGGUCGACUCUAGAAAACAUG | 2.82 log2 enrichment (interaction score)
2 | GGCUAGAACUAGUGGAUCCCCCGGCGCCCGGCGGCUCGAGCCCGGGUAAGUGUACAUAGUCUGCAUGCCGCCGGGCGCCAUGCCUGCAGGUCGACUCUAGAAAACAUG | 1.66 log2 enrichment (interaction score)
3 | GGCUAGAACUAGUGGAUCCCCCGGCGCCCGGCGGCUCGAGCCCGGGUAAGUGUAAAUAGUCUGCAUGCCGCCGGGCGCCAUGCCUGCAGGUCGACUCUAGAAAACAUG | 3.74 log2 enrichment (interaction score)

Target: PUM1 PUF domain R5-KYY (Homo sapiens, UniProt Q14671 828-1176, C1007K;R1008Y;Q1011Y)
Sequence (Q14671 828-1176 C1007K/R1008Y/Q1011Y): as the sequence (Q14671 828-1176 N971S/H972P/Q975S) above, with S144N, P145H, S148Q, C180K, R181Y, Q184Y counted along it
Assay: as above
Settings: tags: N-Gal4 AD-HA kept; label: inside an RPR1-promoter hybrid RNA with tandem MS2 sites; ssRNA
Procedure, shortened: as §1

Row | Sequence | binding signal
4 | GGCUAGAACUAGUGGAUCCCCCGGCGCCCGGCGGCUCGAGCCCGGGUAAGUGUUAAUAGUCUGCAUGCCGCCGGGCGCCAUGCCUGCAGGUCGACUCUAGAAAACAUG | 2.56 log2 enrichment (interaction score)
5 | GGCUAGAACUAGUGGAUCCCCCGGCGCCCGGCGGCUCGAGCCCGGGUAAGUGUCAAUAGUCUGCAUGCCGCCGGGCGCCAUGCCUGCAGGUCGACUCUAGAAAACAUG | 3.07 log2 enrichment (interaction score)
6 | GGCUAGAACUAGUGGAUCCCCCGGCGCCCGGCGGCUCGAGCCCGGGUAAGUGUAAAUAGUCUGCAUGCCGCCGGGCGCCAUGCCUGCAGGUCGACUCUAGAAAACAUG | 1.63 log2 enrichment (interaction score)
